For 27 molecules, inhibition results are on record in ChEMBL document CHEMBL4808148, “HDAC6 screening dataset using tau-based substrate in an enzymatic assay yields selective inhibitors and activators” (2021).

About 390 (7%) of roughly 5,600 compounds showed an effect of 50% or more. Shown is part of a subset that was picked to be rich in strong results. Residues, ends and D or L forms follow the SMILES beside them.

Test [1] has as its target T1, Protein deacetylase HDAC6 (Homo sapiens) (UniProt Q9UBN7).
T1 sequence (whole entry): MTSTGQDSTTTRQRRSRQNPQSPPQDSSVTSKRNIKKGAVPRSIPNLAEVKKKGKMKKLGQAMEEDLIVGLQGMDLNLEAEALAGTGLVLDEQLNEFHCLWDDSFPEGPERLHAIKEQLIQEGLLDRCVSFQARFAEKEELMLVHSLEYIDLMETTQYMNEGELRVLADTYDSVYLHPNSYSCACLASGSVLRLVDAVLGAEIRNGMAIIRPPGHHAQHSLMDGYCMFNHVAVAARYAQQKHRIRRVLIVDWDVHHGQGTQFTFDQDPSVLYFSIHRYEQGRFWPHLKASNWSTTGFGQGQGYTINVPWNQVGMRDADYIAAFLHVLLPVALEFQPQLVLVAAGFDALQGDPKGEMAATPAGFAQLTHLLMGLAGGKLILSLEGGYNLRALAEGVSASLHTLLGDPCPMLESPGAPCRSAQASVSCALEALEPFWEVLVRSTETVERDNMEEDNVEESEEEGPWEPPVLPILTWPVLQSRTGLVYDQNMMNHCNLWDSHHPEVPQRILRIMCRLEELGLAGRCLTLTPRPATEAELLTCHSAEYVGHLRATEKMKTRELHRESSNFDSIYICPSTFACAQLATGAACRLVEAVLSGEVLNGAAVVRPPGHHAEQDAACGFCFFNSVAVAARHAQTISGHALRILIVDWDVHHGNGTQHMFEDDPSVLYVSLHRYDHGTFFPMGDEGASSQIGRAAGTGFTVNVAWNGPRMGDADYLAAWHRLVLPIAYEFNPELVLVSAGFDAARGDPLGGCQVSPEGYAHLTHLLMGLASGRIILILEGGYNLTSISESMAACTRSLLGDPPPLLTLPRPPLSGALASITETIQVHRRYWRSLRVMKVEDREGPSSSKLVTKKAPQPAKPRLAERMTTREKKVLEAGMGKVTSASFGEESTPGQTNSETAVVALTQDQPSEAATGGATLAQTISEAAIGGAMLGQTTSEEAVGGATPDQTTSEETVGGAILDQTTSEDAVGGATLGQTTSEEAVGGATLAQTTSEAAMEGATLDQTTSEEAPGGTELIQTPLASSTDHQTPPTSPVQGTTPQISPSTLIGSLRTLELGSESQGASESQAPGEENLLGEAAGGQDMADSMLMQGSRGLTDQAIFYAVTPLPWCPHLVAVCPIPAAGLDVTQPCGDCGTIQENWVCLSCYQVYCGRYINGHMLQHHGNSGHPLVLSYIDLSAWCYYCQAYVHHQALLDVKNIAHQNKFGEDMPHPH
To be noted: at 10 µM.

Test [2] addresses Protein deacetylase HDAC6 (Homo sapiens) (UniProt Q9UBN7). As to conditions: at 10 µM. The source holds these as a separate data set.

With `N#Cc1ccc2[nH]c(O)c(-c3ccc(CN4CCOCC4)cn3)c2c1`, the inhibition in test [1] worked out at 11.3%.

On to `COC(=O)c1ccc2c(c1)nc(NC(=O)c1ccccc1)n2CCCc1ccccc1`, for which the inhibition in test [1] is -9.35%.

For the molecule `CC(C)c1nnc(-c2ccc(-c3ccccc3)nc2)n1-c1cccc2nonc12`, in test [1], the inhibition is 4.02%.

Regarding `CCCOC(=O)c1ccccc1`, in test [1], the inhibition is 8.38%.

For `C[C@]12CC[C@@H]3c4ccc(O)cc4CC[C@H]3[C@@H]1[C@@H](O)[C@@H](O)[C@@H]2O`, in test [1], the inhibition is 5.04%.

In the case of `C[C@@H]1COC(Nc2ccc3ncnc(Nc4ccc(OCc5nccs5)c(Cl)c4)c3c2)=N1`, the inhibition in test [1] is 62.5%.

Take `O=C(NC1(c2ccccc2)CC1)c1c(CN2CCC(N3CCCCC3)CC2)c(-c2cccc(C(F)(F)F)c2)nc2cc(Br)ccc12`: the inhibition in test [1] stood at 35.2%.

In the case of `CCN(CC)CCCCC(NC(=O)c1ccc([N+](=O)[O-])cc1)c1ccccc1` (configuration not stated), the inhibition in test [1] stood at -1.83%.

Turning to `CCOC(=O)[C@H](Cc1ccc([N+](=O)[O-])cc1)NC(=O)c1ccccc1`, the inhibition in test [1] came out at 14.4%.

With `NC/C(=C/F)CCc1ccc(F)cc1`, the inhibition in test [1] was 46.9%.

For `O=C(CCCl)NCCc1ccccc1`, the inhibition in test [1] is 11.9%.

Turning to `COc1ccc2nc3ccc(Cl)cc3c(SCCCN)c2c1`, in test [1], the inhibition is 31.8%.

Consider TOCOFERSOLAN, CHEMBL2108106, for which the inhibition in test [2] came out at 6.6%.

Regarding `C[C@@H]1CC2C3CCC4=CC(=O)C=C[C@]4(C)[C@@]3(F)[C@@H](O)C[C@]2(C)[C@H]1C(=O)CO` (some centres not stated), the inhibition in test [1] was 6.55%.

As to `CC(C)CC(NC(=O)C1CCCN1)C(=O)NCC(N)=O` (stereo not drawn) (H-Pro-Leu-Gly-NH2; configuration not given here), the inhibition in test [1] was determined as 40.6%.

For `CCCCN1[C@@H]2CC[C@H]1C[C@@H](OC(c1ccc(F)cc1)c1ccc(F)cc1)C2`, the inhibition in test [1] was 7.33%.

For `COc1ccn2ncc(-c3nc4[nH]nc(NC(=O)c5ccc(F)cc5)c4cc3F)c2c1`, the inhibition in test [1] was 1.3%.

With `CC1(C)CCC(C)(C)c2cc(C#Cc3ccc(C(=O)O)cc3)ccc21`, the inhibition in test [1] was -3.59%.

Turning to `C[C@@H]1C(=O)O[C@H]2CC34[C@H]5C[C@@H](C(C)(C)C)C36[C@@H](OC(=O)[C@@H]6O)O[C@@]4(C(=O)O5)[C@]21O` (some centres not stated), the inhibition in test [1] is 26.8%.

For the molecule `O[AsH]O[AsH]O` (configuration not stated), in test [1], the inhibition was -5.16%.

Take `O=c1[nH]c2ccccc2c(=O)n1CCCN1CCN(c2ccccc2)CC1`: in test [1], the inhibition was 8.65%.

Turning to `Cc1[nH]c(/C=C2\C(=O)Nc3cc(-c4ccccc4)ccc32)c(C)c1CCC(=O)O`, the inhibition in test [1] was found to be 95.2%.

For `O=C(C(c1ccccc1)c1ccccc1)N1CCN(CC(O)COc2cccc3ncccc23)CC1` (configuration not stated), the inhibition in test [1] was 5.51%.

In the case of `CCCCCCOc1nsnc1C1=CCCN(C)C1`, in test [1], the inhibition is 21.1%.

Consider `NCC1CC(=O)N(Cc2ccccc2)C1` (configuration not stated), for which the inhibition in test [1] is 0.62%.

For the molecule `O=C1C(=Cc2cccnc2)C(=O)c2ccccc21`, the inhibition in test [1] was 27.6%.

For the molecule `CCc1ccc(C2=CC(C)(C)Sc3ccc(C#Cc4ccc(C(=O)O)cc4)cc32)cc1`, the inhibition in test [1] was 63%.
